{"source": "PubChem BioAssay (NCI)", "note": "This is part of a sample that, as a whole, favours compounds with a hit. Of some 83,000 tested, about 20% had one in any assay.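 For each line, cells grew in 96-well plates with the test compound present at a single concentration for 48 hours.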 Calls of active or inactive are those of the source. How the source made its calls: active means growth percent below 10; inactive means the rest."}
{"tested_on": "SN12C renal", "experiment": "NCI-60 one-dose screen, 48 h (100 = growth as untreated, 0 = no growth, -100 = all killed)", "conditions": "10 µM"}
{"compound": "O=[N+]([O-])c1cc(Cl)cc(Cl)c1O", "growth": "101% (inactive)"}
{"compound": "CN(C)CCCSc1ccccc1NC1=C(Cl)C(=O)C(Nc2ccccc2SCCCN(C)C)=C(Cl)C1=O", "growth": "-61.2% (active)"}
{"compound": "CCN(CC)CCOc1cccc2c1C(=O)c1ccccc1C2=O", "growth": "90.9% (inactive)"}
{"compound": "CCOC(=O)c1cc(C(=O)c2ccc(OC)c(OC)c2)n2c1ccc1ccc3cccnc3c12", "growth": "62.1% (inactive)"}
{"compound": "CCN(CC)CCOc1ccc2c(c1O)C(=O)c1ccccc1C2=O", "growth": "76.2% (inactive)"}
{"compound": "COc1cc(-c2nn(-c3cccc(NC(=O)NCCNC(=O)c4ccccc4)c3)cc2-c2ccncc2)ccc1Cl", "growth": "25.2% (inactive)"}
{"compound": "CN(C)CCN(Cc1ccccc1)c1ccc2ccccc2n1", "growth": "93.8% (inactive)"}
{"compound": "Nc1ccc(/C=N/Nc2ccnc3c(O)cccc23)c2cccnc12", "growth": "76.9% (inactive)"}
{"compound": "CCOC(=O)c1cc(C(=O)c2cc(OC)c(OC)c(OC)c2)n2ccc(-c3cc[n+](CC(=O)c4cc(OC)c(OC)c(OC)c4)cc3)cc12", "growth": "84.6% (inactive)"}
{"compound": "COc1ccc2nc(-c3ccc(Cl)cc3)cc(-c3nnc(SC/C(=N\\O)c4ccccc4)n3-c3ccccc3)c2c1", "growth": "95.8% (inactive)"}
{"compound": "CCN(CC)CCNc1ccc(C)c2sc3cc(Cl)ccc3c(=O)c12", "growth": "35.6% (inactive)"}
{"compound": "C/C=C/CSC(C)(C)C(=O)NC", "growth": "106% (inactive)"}
{"compound": "CCOS(=O)(=O)c1c(C(C)C)cc(C(C)C)cc1C(C)C", "growth": "98.3% (inactive)"}
{"compound": "O=C(Nc1nc(-c2ccccc2)nc2c1sc(=S)n2-c1ccccc1)C(F)(F)F", "growth": "95.3% (inactive)"}
{"compound": "CCOC(=O)c1cc(C(=O)c2cc(OC)c(OC)c(OC)c2)n2ncc3ccccc3c12", "growth": "101% (inactive)"}
{"compound": "Cc1ccc(NCCN(C)CC(C)O)c2c(=O)c3ccccc3sc12", "note": "(stereo not given)", "growth": "49.6% (inactive)"}
{"compound": "COc1cc(-c2nn(-c3cccc(NC(=O)NCCNS(=O)(=O)c4ccc(Cl)cc4)c3)cc2-c2ccncc2)ccc1Cl", "growth": "35.5% (inactive)"}
{"compound": "COc1cc(-c2nn(-c3cccc(NC(=O)CCN4CCN(c5ccccc5)CC4)c3)cc2-c2ccncc2)ccc1Cl", "growth": "32.4% (inactive)"}
{"compound": "O=S(=O)(O)c1cccc(Nc2ccc3ccccc3c2)c1", "growth": "92.5% (inactive)"}
{"compound": "CCCCCCCCCCOC(c1ccccc1)c1ccccc1", "growth": "102% (inactive)"}
{"compound": "CC(=O)Nc1ccc2c(c1)C(=O)c1cccc(C(=O)O)c1-2", "growth": "109% (inactive)"}
{"compound": "Cc1ccc(NCCNCC(C)(C)O)c2c(=O)c3ccc(Cl)cc3sc12", "growth": "34% (inactive)"}
{"compound": "CN(C)CCOc1cccc(NC2=C(Cl)C(=O)C(Nc3cccc(OCCN(C)C)c3)=C(Cl)C2=O)c1", "growth": "-76.3% (active)"}
{"compound": "CCOC(=O)c1cc(C(=O)c2ccc(Cl)cc2)n2ccc(-c3cc[n+](CC(=O)c4ccc(OC)cc4)cc3)cc12", "growth": "102% (inactive)"}
{"compound": "O=C1c2ccccc2C(=O)c2c1ccc(C(Br)Br)c2[N+](=O)[O-]", "growth": "34.4% (inactive)"}
{"compound": "O=C(NCCNC(=O)c1ccc(F)cc1)Nc1ccc(-n2cc(-c3ccncc3)c(-c3ccc(Cl)c(O)c3)n2)cc1", "growth": "31.5% (inactive)"}
{"compound": "CCN(CC)CC(=O)N(CC)c1ccc(C)c(Cl)c1", "growth": "101% (inactive)"}
{"compound": "O=S(=O)(O)c1ccc(Cl)cc1", "growth": "100% (inactive)"}
{"compound": "CCNCC(=O)Nc1ccc(C(=O)OCC)cc1", "growth": "98.6% (inactive)"}
{"compound": "S=C(SSC(=S)N(c1ccccc1)c1ccccc1)N(c1ccccc1)c1ccccc1", "growth": "94.5% (inactive)"}
{"compound": "CC(C)CCN(CCC(C)C)CC(=O)Nc1ccc(S(=O)(=O)c2ccc(NC(=O)CN(CCC(C)C)CCC(C)C)cc2)cc1", "growth": "74.6% (inactive)"}
{"compound": "N#CCc1csc(Cc2ccccc2)n1", "growth": "101% (inactive)"}
{"compound": "CCOC(=O)c1cocc1C(=O)O", "growth": "105% (inactive)"}
{"compound": "CC(CN(C)C)Oc1ccc(OC(C)CN(C)C)c2c1C(=O)c1ccccc1C2=O", "note": "(stereo not given)", "growth": "33.5% (inactive)"}
{"compound": "Cc1ccc(S(=O)(=O)N(C)CCCCCC(=O)O)cc1", "growth": "106% (inactive)"}
{"compound": "Cc1ccc(NCCN(C)CC(C)O)c2c(=O)c3ccc(Cl)cc3sc12", "note": "(stereo not given)", "growth": "49.8% (inactive)"}
{"compound": "O=C(Nc1cccc2c1CCCC2)c1cc2ccccc2cc1O", "growth": "25.6% (inactive)"}
{"compound": "COc1cc(OC)c2c(=O)c(O)c(-c3ccccc3)oc2c1", "growth": "73.3% (inactive)"}
{"compound": "O=C1c2ccccc2C(=O)c2c1ccc(C(Br)Br)c2Cl", "growth": "-48.5% (active)"}
{"compound": "COc1cc(C)ccc1Oc1nc(Nc2ccc(N3CCOCC3)cc2)ncc1NC(=O)Nc1cc(C(F)(F)F)cc(C(F)(F)F)c1", "growth": "58.1% (inactive)"}
{"tested_on": "UO-31 renal", "experiment": "NCI-60 one-dose screen, 48 h (100 = growth as untreated, 0 = no growth, -100 = all killed)", "conditions": "10 µM"}
{"compound": "O=[N+]([O-])c1cc(Cl)cc(Cl)c1O", "growth": "84% (inactive)"}
{"compound": "CN(C)CCCSc1ccccc1NC1=C(Cl)C(=O)C(Nc2ccccc2SCCCN(C)C)=C(Cl)C1=O", "growth": "35% (inactive)"}
{"compound": "CCN(CC)CCOc1cccc2c1C(=O)c1ccccc1C2=O", "growth": "62.2% (inactive)"}
{"compound": "CCOC(=O)c1cc(C(=O)c2ccc(OC)c(OC)c2)n2c1ccc1ccc3cccnc3c12", "growth": "44% (inactive)"}
{"compound": "CCN(CC)CCOc1ccc2c(c1O)C(=O)c1ccccc1C2=O", "growth": "67.3% (inactive)"}
{"compound": "COc1cc(-c2nn(-c3cccc(NC(=O)NCCNC(=O)c4ccccc4)c3)cc2-c2ccncc2)ccc1Cl", "growth": "13.6% (inactive)"}
{"compound": "CN(C)CCN(Cc1ccccc1)c1ccc2ccccc2n1", "growth": "76.2% (inactive)"}
{"compound": "Nc1ccc(/C=N/Nc2ccnc3c(O)cccc23)c2cccnc12", "growth": "55.8% (inactive)"}
{"compound": "CCOC(=O)c1cc(C(=O)c2cc(OC)c(OC)c(OC)c2)n2ccc(-c3cc[n+](CC(=O)c4cc(OC)c(OC)c(OC)c4)cc3)cc12", "growth": "66.1% (inactive)"}
{"compound": "COc1ccc2nc(-c3ccc(Cl)cc3)cc(-c3nnc(SC/C(=N\\O)c4ccccc4)n3-c3ccccc3)c2c1", "growth": "78.2% (inactive)"}
{"compound": "CCN(CC)CCNc1ccc(C)c2sc3cc(Cl)ccc3c(=O)c12", "growth": "26.9% (inactive)"}
{"compound": "C/C=C/CSC(C)(C)C(=O)NC", "growth": "93.8% (inactive)"}
{"compound": "CCOS(=O)(=O)c1c(C(C)C)cc(C(C)C)cc1C(C)C", "growth": "92.2% (inactive)"}
{"compound": "O=C(Nc1nc(-c2ccccc2)nc2c1sc(=S)n2-c1ccccc1)C(F)(F)F", "growth": "81.2% (inactive)"}
{"compound": "CCOC(=O)c1cc(C(=O)c2cc(OC)c(OC)c(OC)c2)n2ncc3ccccc3c12", "growth": "75.6% (inactive)"}
{"compound": "Cc1ccc(NCCN(C)CC(C)O)c2c(=O)c3ccccc3sc12", "note": "(stereo not given)", "growth": "41.5% (inactive)"}
{"compound": "COc1cc(-c2nn(-c3cccc(NC(=O)NCCNS(=O)(=O)c4ccc(Cl)cc4)c3)cc2-c2ccncc2)ccc1Cl", "growth": "21.1% (inactive)"}
{"compound": "COc1cc(-c2nn(-c3cccc(NC(=O)CCN4CCN(c5ccccc5)CC4)c3)cc2-c2ccncc2)ccc1Cl", "growth": "37.8% (inactive)"}
{"compound": "O=S(=O)(O)c1cccc(Nc2ccc3ccccc3c2)c1", "growth": "68.9% (inactive)"}
{"compound": "CCCCCCCCCCOC(c1ccccc1)c1ccccc1", "growth": "75.6% (inactive)"}
{"compound": "CC(=O)Nc1ccc2c(c1)C(=O)c1cccc(C(=O)O)c1-2", "growth": "111% (inactive)"}
{"compound": "Cc1ccc(NCCNCC(C)(C)O)c2c(=O)c3ccc(Cl)cc3sc12", "growth": "41.2% (inactive)"}
{"compound": "CN(C)CCOc1cccc(NC2=C(Cl)C(=O)C(Nc3cccc(OCCN(C)C)c3)=C(Cl)C2=O)c1", "growth": "-100% (active)"}
{"compound": "CCOC(=O)c1cc(C(=O)c2ccc(Cl)cc2)n2ccc(-c3cc[n+](CC(=O)c4ccc(OC)cc4)cc3)cc12", "growth": "73.5% (inactive)"}
{"compound": "O=C1c2ccccc2C(=O)c2c1ccc(C(Br)Br)c2[N+](=O)[O-]", "growth": "50.6% (inactive)"}
{"compound": "O=C(NCCNC(=O)c1ccc(F)cc1)Nc1ccc(-n2cc(-c3ccncc3)c(-c3ccc(Cl)c(O)c3)n2)cc1", "growth": "16.9% (inactive)"}
{"compound": "CCN(CC)CC(=O)N(CC)c1ccc(C)c(Cl)c1", "growth": "90.7% (inactive)"}
{"compound": "O=S(=O)(O)c1ccc(Cl)cc1", "growth": "88.7% (inactive)"}
{"compound": "CCNCC(=O)Nc1ccc(C(=O)OCC)cc1", "growth": "95% (inactive)"}
{"compound": "S=C(SSC(=S)N(c1ccccc1)c1ccccc1)N(c1ccccc1)c1ccccc1", "growth": "97.1% (inactive)"}
{"compound": "CC(C)CCN(CCC(C)C)CC(=O)Nc1ccc(S(=O)(=O)c2ccc(NC(=O)CN(CCC(C)C)CCC(C)C)cc2)cc1", "growth": "63.3% (inactive)"}
{"compound": "N#CCc1csc(Cc2ccccc2)n1", "growth": "88.7% (inactive)"}
{"compound": "CCOC(=O)c1cocc1C(=O)O", "growth": "93.3% (inactive)"}
{"compound": "CC(CN(C)C)Oc1ccc(OC(C)CN(C)C)c2c1C(=O)c1ccccc1C2=O", "note": "(stereo not given)", "growth": "63.5% (inactive)"}
{"compound": "Cc1ccc(S(=O)(=O)N(C)CCCCCC(=O)O)cc1", "growth": "88.3% (inactive)"}
{"compound": "Cc1ccc(NCCN(C)CC(C)O)c2c(=O)c3ccc(Cl)cc3sc12", "note": "(stereo not given)", "growth": "51.5% (inactive)"}
{"compound": "O=C(Nc1cccc2c1CCCC2)c1cc2ccccc2cc1O", "growth": "17.5% (inactive)"}
{"compound": "COc1cc(OC)c2c(=O)c(O)c(-c3ccccc3)oc2c1", "growth": "53.8% (inactive)"}
{"compound": "O=C1c2ccccc2C(=O)c2c1ccc(C(Br)Br)c2Cl", "growth": "52.4% (inactive)"}
{"compound": "COc1cc(C)ccc1Oc1nc(Nc2ccc(N3CCOCC3)cc2)ncc1NC(=O)Nc1cc(C(F)(F)F)cc(C(F)(F)F)c1", "growth": "67.5% (inactive)"}
